# Assay results published in the supplement of paper PMC8728848.
# This excerpt belongs to a sample that is enriched for the strongest signals.
# B1: Gal 1 (Mus musculus), P16045 (protein)
# chain: MACGLVASNLNLKPGECLKVRGEVASDAKSFVLNLGKDSNNLCLHFNPRFNAHGDANTIVCNTKEDGTWGTEHREPAFPFQPGSITEVCITFDQADLTIKLPDGHEFKFPNRLNMEAINYMAADGDFKIKCVAFE
# Legend:
# Experiment in all cases: glycan array binding signal (z-score within array); higher = stronger binding
# Settings in all cases: glycan notation: IUPAC condensed, linker removed
# [1] = biological target: Fuc(a1-2)Gal(b1-3)GlcNAc(b1-2)Man(a1-3)[Fuc(a1-2)Gal(b1-3)GlcNAc(b1-2)Man(a1-6)]Man(b1-4)GlcNAc(b1-4)GlcNAc
# In short: (§1)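 Glycan array binding is given as a within-array Z-score, which can be read as non-binding when negative. The arrays, 3228 of them, came from the Consortium for Functional Glycomics database and were retained only where the protein sequence was available. Z-scores were averaged across arrays of the same protein sequence at different concentrations or buffers and across linkers.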
# [2] = biological target: Fuc(a1-2)Gal(b1-3)GlcNAc(b1-3)Gal(b1-4)Glc
# In short: as §1
# Fuc(a1-2)Gal(b1-4)GlcNAc = biological target: Fuc(a1-2)Gal(b1-4)GlcNAc
# In short: as §1
# [3] = biological target: Fuc(a1-2)Gal(b1-4)GlcNAc(b1-2)[Fuc(a1-2)Gal(b1-4)GlcNAc(b1-4)]Man(a1-3)[Fuc(a1-2)Gal(b1-4)GlcNAc(b1-2)Man(a1-6)]Man(b1-4)GlcNAc(b1-4)GlcNAc
# In short: as §1
# [4] = biological target: Fuc(a1-2)Gal6S(b1-3)GlcNAc
# In short: as §1
# Fuc(a1-2)[Gal(a1-3)]Gal = biological target: Fuc(a1-2)[Gal(a1-3)]Gal
# In short: as §1
# [5] = biological target: Fuc(a1-2)[Gal(a1-3)]Gal(b1-3)GalNAc
# In short: as §1
# [6] = biological target: Fuc(a1-2)[Gal(a1-3)]Gal(b1-4)GlcNAc(b1-2)Man(a1-3)[Fuc(a1-2)[Gal(a1-3)]Gal(b1-4)GlcNAc(b1-2)Man(a1-6)]Man(b1-4)GlcNAc(b1-4)[Fuc(a1-6)]GlcNAc
# In short: as §1
# [7] = biological target: Fuc(a1-2)[Gal(a1-3)]Gal(b1-4)GlcNAc(b1-6)GalNAc
# In short: as §1
# [8] = biological target: Fuc(a1-2)[Gal(a1-3)]Gal(b1-4)[Fuc(a1-3)]Glc
# In short: as §1
# [9] = biological target: Fuc(a1-2)[Gal(a1-3)]Gal(b1-4)[Fuc(a1-3)]GlcNAc(b1-3)GalNAc
# In short: as §1
# [10] = biological target: Fuc(a1-2)[GalNAc(a1-3)]Gal(b1-3)GlcNAc
# In short: as §1
# [11] = biological target: Fuc(a1-3)[Gal(b1-4)]GlcNAc(b1-2)Man
# In short: as §1
# [12] = biological target: Fuc(a1-3)[Gal(b1-4)]GlcNAc(b1-3)Gal(b1-3)[Fuc(a1-4)]GlcNAc
# In short: as §1
# [13] = biological target: Fuc(a1-3)[Gal(b1-4)]GlcNAc(b1-3)GalNAc
# In short: as §1
# [14] = biological target: Fuc(a1-3)[GalNAc(b1-4)]GlcNAc
# In short: as §1
# [15] = biological target: Gal(a1-3)Gal(b1-3)GlcNAc(b1-3)GalNAc
# In short: as §1
# [16] = biological target: Gal(a1-3)Gal(b1-4)GlcNAc(b1-2)Man(a1-3)[Gal(a1-3)Gal(b1-4)GlcNAc(b1-2)Man(a1-6)]Man(b1-4)GlcNAc(b1-4)GlcNAc
# In short: as §1
# Gal(a1-3)GalNAc = biological target: Gal(a1-3)GalNAc
# In short: as §1
# Gal(a1-4)Gal(b1-4)Glc = biological target: Gal(a1-4)Gal(b1-4)Glc
# In short: as §1
# Gal(b1-2)Gal = biological target: Gal(b1-2)Gal
# In short: as §1
# Gal(b1-3)Gal(b1-4)GlcNAc = biological target: Gal(b1-3)Gal(b1-4)GlcNAc
# In short: as §1
# [17] = biological target: Gal(b1-3)GalNAc(a1-3)[Fuc(a1-2)]Gal(b1-4)Glc
# In short: as §1
# Gal(b1-3)GlcNAc(b1-2)Man = biological target: Gal(b1-3)GlcNAc(b1-2)Man
# In short: as §1
# [18] = biological target: Gal(b1-3)GlcNAc(b1-3)Gal(b1-4)GlcNAc(b1-3)Gal(b1-4)GlcNAc(b1-2)[Gal(b1-3)GlcNAc(b1-3)Gal(b1-4)GlcNAc(b1-3)Gal(b1-4)GlcNAc(b1-6)]Man(a1-6)[Gal(b1-3)GlcNAc(b1-3)Gal(b1-4)GlcNAc(b1-3)Gal(b1-4)GlcNAc(b1-2)Man(a1-3)]Man(b1-4)GlcNAc(b1-4)[Fuc(a1-6)]GlcNAc
# In short: as §1
# [19] = biological target: Gal(b1-3)[Neu5Ac(a2-6)]GlcNAc(b1-6)Gal(b1-4)Glc
# In short: as §1
# Gal(b1-4)GlcNAc(b1-2)Man = biological target: Gal(b1-4)GlcNAc(b1-2)Man
# In short: as §1
# [20] = biological target: Gal(b1-4)GlcNAc(b1-2)[Gal(b1-4)GlcNAc(b1-4)]Man(a1-3)[GlcNAc(b1-4)][Gal(b1-4)GlcNAc(b1-2)Man(a1-6)]Man(b1-4)GlcNAc(b1-4)GlcNAc
# In short: as §1
# [21] = biological target: Gal(b1-4)GlcNAc(b1-3)Gal(b1-4)GlcNAc(b1-2)[Gal(b1-4)GlcNAc(b1-3)Gal(b1-4)GlcNAc(b1-6)]Man(a1-6)[Gal(b1-4)GlcNAc(b1-3)Gal(b1-4)GlcNAc(b1-2)Man(a1-3)]Man(b1-4)GlcNAc(b1-4)[Fuc(a1-6)]GlcNAc
# In short: as §1
# [22] = biological target: Gal(b1-4)GlcNAc(b1-3)Gal(b1-4)GlcNAc(b1-3)Gal(b1-4)GlcNAc(b1-2)Man(a1-3)[Gal(b1-4)GlcNAc(b1-3)Gal(b1-4)GlcNAc(b1-3)Gal(b1-4)GlcNAc(b1-2)Man(a1-6)]Man(b1-4)GlcNAc(b1-4)GlcNAc
# In short: as §1
binder,measurement,setting,value
B1,glycan array binding signal (z-score),[1],0.069
same,glycan array binding signal (z-score),[2],-0.229
same,glycan array binding signal (z-score),Fuc(a1-2)Gal(b1-4)GlcNAc,-0.279
same,glycan array binding signal (z-score),[3],0.547
same,glycan array binding signal (z-score),[4],-0.468
same,glycan array binding signal (z-score),Fuc(a1-2)[Gal(a1-3)]Gal,-0.365
same,glycan array binding signal (z-score),[5],-0.363
same,glycan array binding signal (z-score),[6],0.008
same,glycan array binding signal (z-score),[7],-0.106
same,glycan array binding signal (z-score),[8],-0.455
same,glycan array binding signal (z-score),[9],-0.325
same,glycan array binding signal (z-score),[10],-0.394
same,glycan array binding signal (z-score),[11],-0.075
same,glycan array binding signal (z-score),[12],-0.064
same,glycan array binding signal (z-score),[13],-0.264
same,glycan array binding signal (z-score),[14],-0.277
same,glycan array binding signal (z-score),[15],-0.23
same,glycan array binding signal (z-score),[16],4.96
same,glycan array binding signal (z-score),Gal(a1-3)GalNAc,-0.186
same,glycan array binding signal (z-score),Gal(a1-4)Gal(b1-4)Glc,-0.376
same,glycan array binding signal (z-score),Gal(b1-2)Gal,0.468
same,glycan array binding signal (z-score),Gal(b1-3)Gal(b1-4)GlcNAc,-0.195
same,glycan array binding signal (z-score),[17],-0.41
same,glycan array binding signal (z-score),Gal(b1-3)GlcNAc(b1-2)Man,-0.113
same,glycan array binding signal (z-score),[18],2.97
same,glycan array binding signal (z-score),[19],-0.078
same,glycan array binding signal (z-score),Gal(b1-4)GlcNAc(b1-2)Man,-0.253
same,glycan array binding signal (z-score),[20],0.891
same,glycan array binding signal (z-score),[21],3.02
same,glycan array binding signal (z-score),[22],2.85
